Compounds with a hit are over-represented: about 12% of the library has one in this group of screens.
BAZ2B inh – inhibitors of human BAZ2B bromodomain | 360,000 compounds, 4.4% hits | AID 504333 | Potency, µM (titrated, usually from 114 µM), hits mostly inhibitors | Q9UIF8 | AlphaScreen BAZ2B-H3K14Ac peptide displacement; also: nearly all actives have a fitted effect of over 60% in size
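AlphaScreen luminescence quantifies BAZ2B engagement of H3K14Ac peptide; the protein and biotinylated peptide are both at 50 nM final, buffer PBS pH 7.4 with 0.01% Tween-20, all steps at room temperature.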
HP1b binding inh – HP1-beta chromodomain-methylated histone interaction inhibition; AID 540317; 390,000 compounds, 0.56% hits; AlphaScreen HP1-beta / biotin-H3K9me3 peptide binding; P83916; Potency, µM (titrated, usually from 114 µM), most hits filed as inhibitors; also: nearly all actives have a fitted effect of over 70% in size
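Compound inhibition of the preformed complex between 50 nM HP1-beta and 50 nM biotinylated H3K9me3 peptide was read by AlphaScreen. Buffer was PBS pH 7.4 with 0.01% Tween-20. Incubations ran 30 min at room temperature, with 10 ug/mL donor/acceptor beads.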
G9a inh – blocks human histone lysine methyltransferase G9a; Q96KQ7; G9a H3K9 monomethylation, AlphaScreen, 2 h; Potency, µM (top dose mostly 102 µM), actives largely listed as inhibitors; 350,000 compounds, 8.8% hits; also: nearly all actives have a fitted effect of over 75% in size
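Step 1: enzyme (final 20 nM) with compound, 15 min RT. Step 2: substrate peptide 500 nM and SAM 20 uM, 2 h RT. Step 3: anti-H3K9me1 antibody and AlphaScreen beads, 10 min, then plate read.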
L3MBTL1 block – L3MBTL1 (human) inhibition; 230,000 compounds, 0.66% hits; Potency, µM (highest dose often 57.1 µM), most hits filed as inhibitors; Q9Y468; AlphaScreen L3MBTL1–H3K9me1 peptide binding; AID 485360; also: nearly all actives have a fitted effect of over 60% in size
Target sequence (Q9Y468 whole entry, looked up): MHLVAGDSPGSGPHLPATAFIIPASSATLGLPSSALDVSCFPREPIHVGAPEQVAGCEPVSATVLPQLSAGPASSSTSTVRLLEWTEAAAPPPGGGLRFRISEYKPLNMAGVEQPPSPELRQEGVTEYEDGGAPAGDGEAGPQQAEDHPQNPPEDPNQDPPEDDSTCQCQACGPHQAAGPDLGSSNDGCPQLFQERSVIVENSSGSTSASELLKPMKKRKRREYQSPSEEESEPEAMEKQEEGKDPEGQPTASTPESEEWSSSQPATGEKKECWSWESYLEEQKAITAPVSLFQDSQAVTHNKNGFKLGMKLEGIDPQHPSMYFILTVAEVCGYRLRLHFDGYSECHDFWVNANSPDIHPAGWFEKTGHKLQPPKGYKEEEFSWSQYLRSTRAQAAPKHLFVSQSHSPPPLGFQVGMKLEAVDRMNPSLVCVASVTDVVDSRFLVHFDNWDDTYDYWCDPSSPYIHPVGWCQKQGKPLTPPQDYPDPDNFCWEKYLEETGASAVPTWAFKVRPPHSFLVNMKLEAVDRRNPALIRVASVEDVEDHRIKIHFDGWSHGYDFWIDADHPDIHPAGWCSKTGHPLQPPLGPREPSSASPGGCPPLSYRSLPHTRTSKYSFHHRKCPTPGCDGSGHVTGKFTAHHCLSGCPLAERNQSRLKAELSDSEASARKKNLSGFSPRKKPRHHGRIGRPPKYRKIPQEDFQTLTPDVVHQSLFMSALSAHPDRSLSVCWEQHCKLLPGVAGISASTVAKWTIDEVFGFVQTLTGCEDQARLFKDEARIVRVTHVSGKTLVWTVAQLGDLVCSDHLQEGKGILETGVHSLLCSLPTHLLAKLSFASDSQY
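AlphaScreen assay: L3MBTL1 (50 nM final) was preincubated 30 min at room temperature with biotinylated H3(1-15)K9me1 peptide (75 nM final), then 30 min with library compounds; streptavidin donor and nickel chelate acceptor beads (10 ug/mL final) added, 30 min dark.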
Sfp inh – blocks B. subtilis Sfp PPTase activity; Biochemical Sfp PPTase activity, qHTS; Potency, µM, hits mostly inhibitors; 310,000 compounds, 3.5% hits; Q9F4F7;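 also: the enzyme is Sfp with the accession as filed and its product quenches rhodamine fluorescence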
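Step 1, compound plus 15 nM Sfp-PPTase, 15 min, room temperature. Step 2, add rhodamine-CoA (5 uM) and BHQ-2-YbbR (12.5 uM). Step 3, read 525/598 nm fluorescence at 0 and 30 min.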
JMJD2A Tudor – blocks the human JMJD2A Tudor domain | O75164 | Potency, µM (highest dose often 114 µM), most hits filed as inhibitors | AlphaScreen JMJD2A-Tudor / H3K4me3 peptide binding | 390,000 compounds, 4.4% hits | AID 504339; also: nearly all actives have a fitted effect of over 50% in size
Numbers stand for hits; - = inactive; ? = inconclusive; . = no result given; ! = not confirmed by another sample; [ ] = dose if it differs, or a comment. Calls follow the shape of the dose curve; as a rule, active = well fitted curve in the direction sought with a large enough effect; inconclusive = small, poorly fitted or top-dose-only effect, or another doubt; inactive = no such curve, though single readings can be large; an effect the other way counts as inactive or inconclusive.

SMILES	BAZ2B inh	HP1b binding inh	G9a inh	L3MBTL1 block	Sfp inh	JMJD2A Tudor
O=C(Cn1c(=O)nc(-c2ccccc2F)c2cc(Cl)ccc21)N1CCN(c2ccccc2F)CC1	-	-	-	.	.	-
CCOC(=O)C1CCN(C(=O)CSCc2nc(-c3ccc(OCC)cc3)oc2C)CC1	-	-	-	-	-	-
CNCCCC1Sc2ccccc2Oc2ccccc21 (stereo not drawn)	?	-	7.94µM	-	-	8.91µM
O=C(CNC(=O)c1ccccc1F)N/N=C/c1cccnc1	-	-	-	.	-	-
O=C(Nc1cccc(Cl)c1)c1cccc(N2C(=O)C3CC=CCC3C2=O)c1 (stereo not drawn)	?	?	79µM	.	-	-
CCc1cccc(OCCCCN(CC)CC)c1	?	-	-[12.7 µM]	.	-	3.5µM
O=C(NCCN1CCOCC1)c1cccn2c(=O)c3c4c(sc3nc12)CCCC4	-	.	-	.	-	.
C=CCn1c(SCC(C)=O)nc2scc(-c3ccc(C)o3)c2c1=O	-	-	45µM	-	50µM	?
CCNC(=O)c1sc(=S)n(CC)c1N	?	-	12.6µM	-	50.1µM	-
CC(C)(C)c1cc(CCC(=O)NCc2cccnc2)cc(C(C)(C)C)c1O	?	-	.	.	22µM	-
CN(C)c1ccc(NC(=O)CN2CCN(CC(=O)Nc3ccc(F)cc3)CC2)cc1	?	-	25.1µM	-	-	-
CC1Cc2cc(/C(O)=C3/C(=O)C(=O)N(CCCN(C)C)C3c3ccncc3)ccc2O1 (stereo not drawn)	-	-	-[12.7 µM]	.	-	-
CCn1ccnc1CNC(=O)CC1C(=O)NCCN1CC(c1ccccc1)c1ccccc1 (stereo not drawn)	-	-	.	-	-	-
Cc1cc(C)n(CCc2nc(-c3ccco3)cs2)n1	50µM	?	3.5µM	.	8.9µM	50µM
Cc1cccc(C(=O)n2c(=S)nc3cc(C)ccn32)c1	-	-	7.94µM	-	8.91µM	39.8µM
O=C(O)/C=C/C(=O)NC1CCS(=O)(=O)C1 (stereo not drawn)	?	-	3.2µM	-	-	-
CC1(C)Oc2ccc3ccc(=O)oc3c2-c2cnoc21	50.1µM	-	?	-	-	?
C#CCOCCOCCOCCNc1nc(N2CCN(C(=O)[C@H](CCC(=O)O)n3cc([C@@H](N)CC(N)=O)nn3)CC2)nc(N2CCN(C(=O)[C@H](CCC(=O)O)n3cc([C@@H](N)CC(N)=O)nn3)CC2)n1	.	-	.	?	.	20µM
C=CCN(C)CC/C=C1\c2ccccc2CSc2ccccc21	-	-	-	-	-	?
O=C(Nc1ccc(S(=O)(=O)Nc2nccs2)cc1)c1nn(-c2ccccc2)ccc1=O	?	-	22µM	.	-	-
O=C(Nc1cccc(C(F)(F)F)c1)Nc1cccs1	-	-	-	.	.	-
COc1ccc(S(=O)(=O)c2c(Nc3ccc(C)cc3C)sc(C(=O)c3ccc(F)cc3)c2N)cc1	-	-	?	.	.	-
O=C(CSc1ccc2nnc(-c3ccccc3)n2n1)NCc1ccc2c(c1)OCO2	-	-	-	-	-	-
CC(C)C[C@@H](NC(=O)[C@@H](O)[C@H](N)Cc1ccccc1)C(=O)O	.	.	-	.	-	.
Cc1ccc(S(=O)(=O)N/N=C/c2ccc(O)cc2O)cc1[N+](=O)[O-]	-	-	44.7µM	-	50.1µM	-
SMILES	BAZ2B inh	HP1b binding inh	G9a inh	L3MBTL1 block	Sfp inh	JMJD2A Tudor
O=c1[nH][nH]cc1C=Nc1ccc(Cl)cc1	-	-	-	-	-	-
Cc1ccccc1-c1cncnc1N(C)Cc1ccco1	.	.	.	.	50µM	.
CCc1ccc(C(=O)c2cn(Cc3ccccc3)c3cc(OC)c(OC)cc3c2=O)cc1	?	-	-	.	.	?
Cc1c(N2C(=O)/C(=C\c3ccc(N(C)C)cc3)N(C)C2=S)c(=O)n(-c2ccccc2)n1C	44.7µM	?	39.8µM	-	-	?
COc1ccc(N2CC(C(=O)Nc3nnc(SCc4cccnc4)s3)CC2=O)cc1 (stereo not drawn)	-	-	50µM	.	-	-
CSc1nnc(CNS(=O)(=O)c2ccc(Br)cc2)n1C	-	-	-	.	-	-
O=C1OC(c2ccc(F)cc2)=C/C1=C\c1ccc(O)cc1	-	-	35µM	-	-	-
COc1ccccc1CC(=O)Nc1ccc2c(C)cc(=O)oc2c1	-	-	71µM	-	-	-
Cc1ccccc1C(=O)Nc1nnc(S(=O)(=O)N2CCCCCC2)s1	22µM!	?	14µM	-	-	40µM!
CCn1cc(C(=O)NCc2ccc(Cl)cc2)c(=O)c2cc(S(=O)(=O)N(C)C)ccc21	-	-	-	.	-	-
C=CC[n+]1c(/C=C2\C=Cc3cc(C)ccc3N2CC)ccc2ccccc21	35µM	?	28µM	?	-	50µM
FC(F)(F)C(F)(F)C(F)(F)C(F)(F)C(F)(F)C(F)(F)C(F)(F)C(F)(F)Br	.	.	-	.	-	.
Cc1cc(C)c(/C=C/c2onc(C)c2S(=O)(=O)N2CCC(C(=O)N3CCN(c4ccc(Cl)cc4)CC3)CC2)c(C)c1	-	-	-	.	.	-
C=CCn1c(=O)/c(=C\c2ccccn2)s/c1=C(/C#N)C(=O)NCC1CCCO1 (stereo not drawn)	-	-	-	-	-	-
O=C(CCCOc1ccc(Cl)cc1)NCCc1ccccc1	-	-	-	-	-	-
CCc1ccccc1NC(=O)Nc1ccc2snnc2c1	-	-	-	.	.	-
O=C(O)c1cccc2c1C(=O)c1ccccc1-2	-	-	.	-	-	-
COc1ccc(CNc2ccc3c(c2)ncn3C)cc1OC	-	-	40µM	-	-	-
c1coc(-c2nnc3sc(Cc4cccs4)nn23)c1	50µM	?	?	.	-	40µM
CC12CCC(O)CC1=CCC1C2CCC2(C)C(c3ccn[nH]3)CCC12 (stereo not drawn)	.	-	.	.	.	-
O=C(c1ccc2c3c(cccc13)CC2)C1CCCN(Cc2cccnc2)C1 (stereo not drawn)	44.7µM	-	.	-	-	?
O=C(NNc1ccccn1)C(=O)NNS(=O)(=O)c1ccc(Cl)cc1	56µM	-	-	-	-	-
